The list is not random: actives were taken first. Their share in the collection is about 18%.
IL1B secr inh = inhibitors of inflammasome signaling (IL-1 beta secretion). activity change, % at 57.5 µM. 4.7% of 360,000 active. THP-1 LPS/ATP IL-1B secretion, AlphaLISA, 16 h; stronger effect = lower value; in the data active = activity change below about -50%; inconclusive = mostly about -30% to -49%
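THP-1 cells pretreated 1 hr with compounds (up to 57.5 uM final), then stimulated with LPS (250 ng/mL final) plus ATP (1.25 mM final); secreted IL-1B measured by AlphaLISA after 16 hr, decreased signal indicating inhibition.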
TDP1 cell noCPT = qHTS for Inhibitors of human tyrosyl-DNA phosphodiesterase 1 (TDP1): qHTS in cells in absence of CPT; Potency, µM (doses to about 46.2 µM), usual class: inhibitors; 15% of 420,000 active; DT40 Tdp1-/- hTDP1 cells, no CPT, ATP luminescence, 48 h; also: nearly all actives have a fitted effect of over 55% in size
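A cellular qHTS used chicken DT40 cells lacking endogenous Tdp1 but carrying stably transfected human TDP1. Compounds were applied without camptothecin, and cell growth kinetics were judged by ATP-dependent luminescence after ≥48 hr.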
CtBP-E1A blk = inhibitors of CtBP/E1A interaction; AID 651724; 0.49% of 340,000 active; activity change, % (concentration not given with the values); AlphaScreen GST-E1A/His-CtBP binding, 1536-well; stronger effect = lower value; in the data active = activity change below about -65%; inconclusive = mostly about -30% to -63%
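In 5 uL wells, 23 nL compound meets equimolar GST-E1A and His-CtBP (5X stock 125 nM each) for 2 h, 37 °C. Beads (5X, 50 ug/mL) then 1 h, 37 °C, dark.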
Six1-Eya2 blk = Six1/Eya2 interaction inhibition; 0.56% of 360,000 active; Q15475+O00167; activity change, % (test concentration not listed); AlphaScreen GST-Six1/His-Eya2 binding, biochemical; stronger effect = lower value; in the data active = activity change below about -65%; inconclusive = mostly about -30% to -63%
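Six1/Eya2 binding was read as AlphaScreen signal after compounds were pinned into GST-Six1 plus His-tagged Eya2 (5X stock 250/500 nM) in pH 8.0 Tris/NaCl/TCEP buffer, beads added, then incubated 1 h, 37 C, dark.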
TDP1 block = inhibitors of human tyrosyl-DNA phosphodiesterase TDP1; Q9NUW8; recombinant TDP1, AlphaScreen DNA substrate cleavage; Potency, µM (top dose mostly 130 µM), hits mostly inhibitors; 0.28% of 350,000 active; AID 485290; also: nearly all actives have a fitted effect of over 40% in size
Target sequence (Q9NUW8 whole entry, looked up): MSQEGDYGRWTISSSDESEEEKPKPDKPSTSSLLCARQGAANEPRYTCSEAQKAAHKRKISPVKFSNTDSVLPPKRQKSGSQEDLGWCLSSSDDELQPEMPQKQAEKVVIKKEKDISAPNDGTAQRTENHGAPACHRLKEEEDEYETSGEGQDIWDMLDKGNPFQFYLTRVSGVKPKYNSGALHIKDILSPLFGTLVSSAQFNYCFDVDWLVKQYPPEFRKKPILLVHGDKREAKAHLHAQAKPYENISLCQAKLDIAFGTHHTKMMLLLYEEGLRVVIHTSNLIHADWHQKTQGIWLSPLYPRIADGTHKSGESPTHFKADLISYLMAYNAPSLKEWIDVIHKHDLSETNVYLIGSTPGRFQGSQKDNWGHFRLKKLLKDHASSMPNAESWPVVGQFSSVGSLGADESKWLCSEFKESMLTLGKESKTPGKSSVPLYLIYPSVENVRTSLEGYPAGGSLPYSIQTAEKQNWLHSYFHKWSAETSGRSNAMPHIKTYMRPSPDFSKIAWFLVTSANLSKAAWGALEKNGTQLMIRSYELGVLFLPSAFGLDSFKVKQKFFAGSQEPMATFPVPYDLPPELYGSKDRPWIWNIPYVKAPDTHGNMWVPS
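AlphaScreen read-out: signal falls as enzyme removes the 3' tyrosine-FITC from a 5'-biotinylated DNA oligo (15 nM, 5 min, RT). Enzyme was E. coli-made recombinant Tdp1 at 1 nM, exposed to compound for 15 min beforehand; beads 10 ug/ml, 10 min.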
DT40 TDP1 CPT = growth inhibition of DT40 Tdp1-/-;hTDP1 cells with camptothecin (screen for TDP1 inhibitors); AID 686979; 12% of 420,000 active; chicken DT40 Tdp1-/-;hTDP1 cells + 20 nM CPT, ATP luminescence, 48 h; Potency, µM (highest dose often 46.2 µM), most hits filed as inhibitors; also: nearly all actives have a fitted effect of over 55% in size
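Chicken DT40 Tdp1-/- cells stably complemented with human TDP1 were seeded at 400 cells/well in medium containing 20 nM camptothecin, exposed to pin-transferred compounds, and grown at 37 °C for at least 48 hr. Viability was read as ATP luminescence.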
A number is an active result; – = inactive; ? = inconclusive; · = no result given; [ ] = remark or other dose. Unless noted, calls follow the shape of the dose curve; as a rule, active = well fitted curve in the direction sought with a large enough effect; inconclusive = small, poorly fitted or top-dose-only effect, or another doubt; inactive = no such curve, though single readings can be large; an effect the other way counts as inactive or inconclusive.

SMILES	IL1B secr inh	TDP1 cell noCPT	CtBP-E1A blk	Six1-Eya2 blk	TDP1 block	DT40 TDP1 CPT
C[C@@H]1CN([C@@H](C)CO)C(=O)c2cc(NC(=O)c3ccccc3)ccc2O[C@@H](C)CCCCO[C@@H]1CN(C)Cc1ccc(C(F)(F)F)cc1	?	7.3µM	–	–	·	9.2µM
N#CN=C1SCCS1	–	15µM	–	–	–	9.2µM
CC(C)c1ccc2[nH]c3c(c2c1)CCC/C3=N\NC(=O)c1ccncc1	-53	18µM	–	–	–	23µM
O=C(NCCCN1CCc2ccccc2C1)Nc1ccc(Cl)cc1	-55	–	–	–	–	16µM
CCOC(=O)C1(CCOc2ccccc2)CCN(Cc2ccc(O)c(Cl)c2)CC1	–	13µM	·	–	·	16µM
CCCS(=O)(=O)N1CC(=O)N(c2ccccc2C)C(C)(C(=O)NC2CCCCC2)C1 (configuration not stated)	·	–	·	·	–	–
COc1ccc(C(=O)Nc2ccc(C)cn2)c(OC)c1	–	?	–	–	–	20.6µM
Cc1cccc(N2CCN(C(c3ccncc3)c3nnnn3C(C)(C)C)CC2)c1C (configuration not stated)	?	18µM	–	–	–	–
CCCCCOC(=O)Cc1c(O)c2ccccc2n(C)c1=O	–	16.4µM	–	–	–	16.4µM
CCN(C(=O)c1ccccc1F)c1nc(-c2ccc(OC)cc2)cs1	–	20.6µM	–	–	·	20.6µM
COc1ccc([N+](=O)[O-])cc1NC(=O)C(C)Sc1nc(C)c(C)c(C)n1 (configuration not stated)	–	23.1µM	–	–	–	?
O=C(Cc1cccs1)Nc1nnc(SCc2ccc(Br)cc2)s1	–	?	–	–	–	–
O=C(O)c1ccc2cccnc2c1O	–	–	–	–	–	–
Cn1c(=O)oc2ccccc2c1=O	–	–	–	–	·	–
Cc1cccn2c(=O)c3cc(C(=O)NC(C)(C)C)n(C)c3nc12	·	18.4µM	·	·	–	?
CCn1c2c(c(=O)n3ncc(C(=O)N4CCN(c5ccc(C(C)=O)cc5)CC4)c13)CN(Cc1ccc(OC)cc1)CC2	·	2.59µM	·	·	–	4.11µM
COc1ccc(CCCc2nnc(SCC(=O)Nc3nccs3)n2C)cc1C	–	?	–	–	–	?
CC(=O)c1oc2ccccc2c1NC(=O)CN1CCCCC1	–	?	–	–	–	?
COc1ccc(C2=NOC(Cn3nc(-c4ccccc4)cc3C(=O)NCc3cccc(C(F)(F)F)c3)C2)cc1 (configuration not stated)	–	–	–	–	–	?
Cc1cc(C(=O)OCC(=O)N2CC(=O)Nc3ccccc32)c(C)n1-c1ccccc1	–	?	–	–	–	–
CCCNC(=O)CN1CCN(c2ncc(NC(=O)c3ccc(Cl)cc3)cc2C(=O)O)CC1	·	–	·	·	·	–
COc1ccc(/C=C/c2c([N+](=O)[O-])c(=O)n(C)c(=O)n2C)cc1	–	–	–	–	–	–
CN1CCN(CCCCOc2ccccc2C=O)CC1	-85	?	–	–	–	?
O=C(NCc1cccc(Cl)c1)c1cc2c(s1)-c1ccccc1OC2	·	·	·	·	–	·
CC(=O)Nc1ccc2nc(NC(=O)c3ccc([N+](=O)[O-])s3)sc2c1	·	·	·	·	–	·
SMILES	IL1B secr inh	TDP1 cell noCPT	CtBP-E1A blk	Six1-Eya2 blk	TDP1 block	DT40 TDP1 CPT
O=C(NNC1=NCCC1)c1cccc(S(=O)(=O)N2CCCC2)c1	–	–	–	–	–	–
N[C@H](CSC(c1ccccc1)(c1ccccc1)c1ccccc1)C(=O)O	·	·	·	·	–	·
COc1ccc(-c2cnc(NCc3cc4c(cc3[N+](=O)[O-])OCO4)n2C)cc1	-51.5	13µM	–	–	–	25.9µM
CCc1nc(Nc2ccccc2O)c2oc3ccccc3c2n1	–	–	–	–	·	–
COc1ccc(OC)c(/C=C/C(=O)Nc2cccc(S(=O)(=O)N3CCCC3)c2)c1	–	29µM	·	–	–	23µM
O=C(O)c1ccccc1NS(=O)(=O)c1cccc(-n2sc3ccccc3c2=O)c1	-93	8.2µM	–	–	?	15µM
CCS(=O)(=O)N1Cc2ccccc2CC1C(=O)Nc1nc2ccc(C)cc2s1 (configuration not stated)	–	?	–	–	–	?
O=C(Nc1ccc(N2CCOCC2)c(S(=O)(=O)Nc2ccc(Cl)cc2)c1)c1ccc(=O)[nH]n1	-56	–	–	–	–	–
Cn1c(SCC(=O)NC2CCCCC2)nnc1-c1cccnc1	–	–	–	–	–	–
COCCOc1ccc(C(F)(F)F)cc1NC(=O)c1ccccc1	–	–	–	–	–	–
O=C(NC1CC1)c1ccc(CN(c2ccccc2)S(=O)(=O)c2ccccc2)cc1	–	–	–	–	–	–
O=C(C[n+]1cc2ccccc2c2ccccc21)c1ccccc1	–	?	–	–	–	?
FC(F)(F)c1cccc(-c2cc3nc(NCCOc4ccccc4)ccn3n2)c1	–	?	–	–	·	?
Cc1ccc(N(CC(N)=O)C2SC(=O)NC2=O)cc1 (configuration not stated)	–	–	·	–	–	–

Assay outcomes: PubChem BioAssay, National Center for Advancing Translational Sciences (NCATS)
